BioA inh – inhibitors of Mycobacterium tuberculosis BioA enzyme. purified M. tuberculosis BioA enzyme, plate reader. inhibition, % at 9.99 µM. actives 0.096% (n = 360,000); in the data active means inhibition above about 40%; inconclusive means no clear call, values can overlap the other calls
BJeLR lethal – kills HRASV12-expressing BJeLR cells; actives 0.17% (n = 300,000); AID 1554; BJeLR (HRASV12) viability, CellTiter-Glo ATP luminescence, 48 h; inhibition, % (concentration not given with the values); in the data active means inhibition above about 50%; inconclusive means no clear call, values can overlap the other calls
Y pestis TopoI – inhibitors of Yersinia pestis topoisomerase I. Y. pestis Topo-I cleavage product accumulation, plate reader. activity, % at 10 µM. actives 0.064% (n = 360,000). AID 504884; in the data active means activity above about 50%, passing the limit was not always enough; inconclusive means no clear call, values can overlap the other calls
Mtb bLac sens – beta-lactam sensitization of Mtb H37Rv. M. tuberculosis H37Rv growth with meropenem, percent inhibition. inhibition, % at 25 µM. actives 0.27% (n = 330,000). AID 434955;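 further: growth measured after seven days incubation then overnight dye step; 0% = bacteria only wells and 100% = bacteria with antibiotic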
CCHF vOTU inh-1 – CCHFV vOTU protease inhibition; inhibition, % at 11.5 µM; Pep-AMC fluorescence; actives 0.55% (n = 370,000); in the data active means inhibition above about 30%; further: 0% = vehicle wells with enzyme and 100% = no enzyme wells
RecA splice inh – Mtb RecA intein splicing inhibition. P9WHJ3. cell-free RecA intein splicing, fluorescence. inhibition, % (no concentration beside the values). actives 0.75% (n = 290,000). AID 2221; in the data active means inhibition above about 30%; inconclusive means no clear call, values can overlap the other calls;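 further: 0% = vehicle wells and 100% = reference inhibitor control wells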
Target sequence (P9WHJ3 whole entry, looked up, canonical isoform): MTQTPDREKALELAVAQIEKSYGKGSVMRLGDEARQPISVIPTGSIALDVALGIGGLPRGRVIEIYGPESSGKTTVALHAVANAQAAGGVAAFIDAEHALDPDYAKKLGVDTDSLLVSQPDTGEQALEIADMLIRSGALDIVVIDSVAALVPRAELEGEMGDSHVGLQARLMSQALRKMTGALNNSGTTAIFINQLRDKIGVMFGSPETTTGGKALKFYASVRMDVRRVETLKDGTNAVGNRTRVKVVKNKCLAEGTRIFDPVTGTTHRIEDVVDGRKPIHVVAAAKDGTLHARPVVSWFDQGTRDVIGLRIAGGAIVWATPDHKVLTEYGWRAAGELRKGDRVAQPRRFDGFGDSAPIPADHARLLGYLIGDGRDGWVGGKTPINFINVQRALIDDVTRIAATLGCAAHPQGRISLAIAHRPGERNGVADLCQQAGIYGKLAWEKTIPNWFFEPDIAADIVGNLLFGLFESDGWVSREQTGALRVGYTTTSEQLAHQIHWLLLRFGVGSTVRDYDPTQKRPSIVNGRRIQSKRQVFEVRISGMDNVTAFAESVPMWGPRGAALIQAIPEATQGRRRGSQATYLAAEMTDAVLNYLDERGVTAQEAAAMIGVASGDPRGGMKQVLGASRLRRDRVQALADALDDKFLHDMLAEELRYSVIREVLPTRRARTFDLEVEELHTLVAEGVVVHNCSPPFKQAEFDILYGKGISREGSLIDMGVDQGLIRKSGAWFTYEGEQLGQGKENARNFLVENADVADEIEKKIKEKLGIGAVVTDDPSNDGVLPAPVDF
GFP chromophore – counter-screen: blocks GFP chromophore formation | shares compounds with RecA splice inh | cell-free GFP chromophore formation, fluorescence | EC50, µM | actives 83% (n = 2,100) | AID 434968
CCHF vOTU inh-2 – confirmation of CCHF virus vOTU protease inhibitors | Recombinant CCHFV vOTU, Pep-AMC fluorescence | shares compounds with CCHF vOTU inh-1 | AID 686976 | actives 17% (n = 1,900) | inhibition, % at 11.5 µM; in the data active means inhibition above about 30%
The depositor's hits bear a star; ? = inconclusive; · = no result given. Sampled rows, rich in hits. Any-hit rate of the full collection: about 1.1%. Unless noted, how the calls were made is not given here.

SMILES	BioA inh	BJeLR lethal	Y pestis TopoI	Mtb bLac sens	CCHF vOTU inh-1	RecA splice inh	GFP chromophore	CCHF vOTU inh-2
COc1ccc(N/C=C2\CCc3ccccc3C2=O)cc1	4	29	2	82	34*	71*	19*	-12
CC1=NN(Cc2ccccc2)C(=O)C1	3	1	-8	0	36*	89*	7.6*	-19
CCCC#Cc1ccc2c(c1)O[C@@H](CN(C)C(=O)Nc1ccccc1F)[C@H](C)CN([C@@H](C)CO)S2(=O)=O	-4	·	·	·	·	·	·	·
CC1=NN(c2ccc(Cl)cc2)C(=O)C1	·	2	-4	1	41*	96*	3.5*	-11
O=C(N/N=C/c1ccco1)/C(=C/c1cccc([N+](=O)[O-])c1)NC(=O)c1ccccc1	·	-13	-7	4	-4	10	·	·
Cc1ccc(/C=N/Nc2nc(C)cc(C)n2)cc1	-1	-3	2	4	-6	-2	·	·
Cc1ccc(C(=O)NC2(O)C(=O)c3ccccc3C2=O)cc1C	-1	-10	1	-2	49*	68*	12*	27
COc1ccccc1-n1c(SCC(=O)N(C)C2CCS(=O)(=O)C2)nc2ccccc2c1=O (stereo unspecified)	?	0	-4	1	7	0	·	·
CC1(C)C=C2C(=NN(c3ccccc3)C(N)=C2C#N)CO1	-1	-15	-7	-6	50*	90*	1.5*	100*
C[C@@H]1CN([C@@H](C)CO)C(=O)c2cc(NC(=O)NC3CCCCC3)ccc2O[C@H]1CN(C)C(=O)Nc1cccc2ccccc12	-1	·	·	·	·	·	·	·
C=CCNC1=C(Cl)C(=O)c2ccccc2C1=O	1	-10	-3	?	68*	34*	19*	59*
COc1cccc(C2C3=C(CCCC3=O)Nc3[nH]n(-c4ccccc4)c(=O)c32)c1 (stereo unspecified)	·	15	0	0	-3	0	·	·
CC1=NN(c2ccccc2)C(=O)C1	0	9	-1	4	87*	89*	3.1*	-11
CC(=O)OCCCNc1cc(SCc2ccco2)c2nonc2c1[N+](=O)[O-]	·	1	2	98	55*	78*	14*	-18
NC(=O)/C(N=Nc1ccccc1)=N/Nc1ccccc1	1	-4	-11	73	20	2	·	·
CCOC(=O)C1CCCCC12C(C#N)=C(N)Oc1n[nH]c(C)c12 (stereo unspecified)	·	3	-5	1	-6	23	·	·
c1ccc(-c2nnsc2-c2ccccc2)cc1	-1	-3	10	-15	17	2	·	·
CCO/C=C1/C(=O)N(C)C(=O)c2cc(OC)ccc21	0	4	4	-7	78*	85*	>38	77*
C[C@@H]1CN([C@H](C)CO)C(=O)c2cc(C#Cc3ccccn3)cnc2O[C@H]1CN(C)C(=O)c1cnccn1	3	·	·	·	·	·	·	·
COc1ccc(CN2CCCC(C(=O)N3CCCC3)C2)c(OC)c1OC (stereo unspecified)	-1	·	1	·	11	·	·	·
Nn1cnnc1N/N=C/c1ccc(Cl)c([N+](=O)[O-])c1	·	-1	1	-5	99*	59*	25*	10
CC(=O)N(Cc1ccc(F)cc1)C1=C(NCCc2ccccc2)C(=O)c2ccccc2C1=O	3	35	18	100	87*	78*	11*	63*
Cc1nnc(Sc2cc(NCCCO)c([N+](=O)[O-])c3nonc23)s1	·	-4	-12	·	31*	91*	5.1*	9
C[C@H](CO)N1C[C@H](C)[C@@H](CN(C)CC2CCCCC2)OCCCC[C@H](C)Oc2ccc(NS(=O)(=O)c3ccc(F)cc3)cc2C1=O	8	·	·	·	·	·	·	·
C[C@@H]1CN([C@H](C)CO)C(=O)Cc2cc(NC(=O)Cc3cn(C)c4ccccc34)ccc2O[C@H]1CN(C)C(=O)Nc1ccc2c(c1)OCO2	-2	·	·	·	·	·	·	·
SMILES	BioA inh	BJeLR lethal	Y pestis TopoI	Mtb bLac sens	CCHF vOTU inh-1	RecA splice inh	GFP chromophore	CCHF vOTU inh-2
CCCCCCCCCCCCCCCCn1cc[n+](C)c1	·	16	-17	95	39*	48*	12*	50*
O=C(NCc1ccc(F)cc1)[C@@H]1[C@@H](CO)[C@@H]2Cn3c(cccc3=O)[C@@H]2N1CCC(F)(F)F	1	·	·	·	·	·	·	·
CSc1nc(-c2ccc(Cl)cc2)nn1C(=O)c1ccccc1	0	8	-2	-3	-14	4	·	·
COc1cc(/C=C2/C(=O)N(c3ccc([N+](=O)[O-])cc3)N=C2N2CCOCC2)ccc1O	2	-2	-9	76	115*	46*	23*	8
CNC[C@@H]1OCCCC[C@H](C)Oc2ccc(NC(=O)NC(C)C)cc2C(=O)N([C@H](C)CO)C[C@H]1C	-3	·	·	·	·	·	·	·
O=C1C(Cl)=C(NCc2cccnc2)C(=O)c2ccccc21	2	17	-12	84	70*	76*	9.4*	62*
CCOC(=O)c1c2c3c(cccc3n(C)c1=O)C(=O)c1ccccc1-2	-2	-15	0	4	17	7	·	·
CCOC(=O)c1c(C)oc2c1cc(O)c1ccccc12	·	4	-4	8	12	6	·	·
Cc1ccc(O)c(N=CC2=C(O)c3ccccc3C2=O)c1	-6	-12	-15	22	31*	87*	3.4*	10
CCc1ccc(S(=O)(=O)/N=C2\C=C(NS(=O)(=O)c3ccccc3)C(=O)c3ccccc32)cc1	1	6	4	·	54*	34*	4*	11
O=C(Nc1nc(-c2ccccc2)cs1)c1ccccc1NS(=O)(=O)c1ccc(F)cc1	·	31	-5	1	38*	35*	28*	-2
CC1=NN(c2ccc(N)cc2)C(=O)C1	0	1	7	0	57*	74*	2.9*	-9
CC(Cl)C(=O)NC(=O)NC12CC3CC(CC(C3)C1)C2 (stereo unspecified)	1	2	12	93	-19	4	·	·
COc1cc(NC(C)CCCN)c2ncccc2c1 (stereo unspecified)	0	-7	-5	98	104*	90*	13*	81*
Cc1ccc(C)c(S(=O)(=O)/N=C2\C=C(NS(=O)(=O)c3ccccc3)C(=O)c3ccccc32)c1	2	-4	9	1	30*	75*	5.4*	25
O=C(O)c1ccccc1C(=O)Nc1ccc(-n2nc(C(F)(F)F)cc2C(F)(F)F)cc1	-1	-9	-6	33	-2	-2	·	·
C[C@@H]1CCCCO[C@H](CN(C)Cc2ccccc2)[C@H](C)CN([C@@H](C)CO)C(=O)c2cc(NS(=O)(=O)c3ccc(F)cc3)ccc2O1	1	·	·	·	·	·	·	·
CC(C)[n+]1ccn(C2=C([O-])c3ccccc3C(=O)/C2=N\S(=O)(=O)c2ccccc2)c1	·	1	0	-1	33*	31*	21*	31*

High-throughput results from PubChem BioAssay.
